Experimental data from PubChem BioAssay (NCATS).
Records with an inconclusive call do not appear. Entries that show only a call come without a potency. Activity calls are given as the source filed them. Calls follow the shape of the dose curve; as a rule, active = well fitted inhibition curve with a large enough effect; inconclusive = small, poorly fitted or top-dose-only effect; inactive = no such curve, though single readings can be large or run the other way.

Biological target: RecQ-like DNA helicase BLM (Homo sapiens) (UniProt P54132)
Assay: qHTS Validation Assay for Inhibitors of Bloom's syndrome helicase (BLM) (AID 2364)
Outline: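 BLM 50 nM in 25 mM Tris-HCl pH 8.0, 5 mM NaCl, 2 mM MgCl2, 1 mM DTT, 0.01% Tween-20, 2.5 ug/ml poly(dI-dC); 15 min cpd preinc, RT. Start: 200 nM forked DNA + 2 mM ATP (final). TAMRA read, 2 reads 2 h apart.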

Chain of RecQ-like DNA helicase BLM (Homo sapiens) (P54132 whole entry, looked up): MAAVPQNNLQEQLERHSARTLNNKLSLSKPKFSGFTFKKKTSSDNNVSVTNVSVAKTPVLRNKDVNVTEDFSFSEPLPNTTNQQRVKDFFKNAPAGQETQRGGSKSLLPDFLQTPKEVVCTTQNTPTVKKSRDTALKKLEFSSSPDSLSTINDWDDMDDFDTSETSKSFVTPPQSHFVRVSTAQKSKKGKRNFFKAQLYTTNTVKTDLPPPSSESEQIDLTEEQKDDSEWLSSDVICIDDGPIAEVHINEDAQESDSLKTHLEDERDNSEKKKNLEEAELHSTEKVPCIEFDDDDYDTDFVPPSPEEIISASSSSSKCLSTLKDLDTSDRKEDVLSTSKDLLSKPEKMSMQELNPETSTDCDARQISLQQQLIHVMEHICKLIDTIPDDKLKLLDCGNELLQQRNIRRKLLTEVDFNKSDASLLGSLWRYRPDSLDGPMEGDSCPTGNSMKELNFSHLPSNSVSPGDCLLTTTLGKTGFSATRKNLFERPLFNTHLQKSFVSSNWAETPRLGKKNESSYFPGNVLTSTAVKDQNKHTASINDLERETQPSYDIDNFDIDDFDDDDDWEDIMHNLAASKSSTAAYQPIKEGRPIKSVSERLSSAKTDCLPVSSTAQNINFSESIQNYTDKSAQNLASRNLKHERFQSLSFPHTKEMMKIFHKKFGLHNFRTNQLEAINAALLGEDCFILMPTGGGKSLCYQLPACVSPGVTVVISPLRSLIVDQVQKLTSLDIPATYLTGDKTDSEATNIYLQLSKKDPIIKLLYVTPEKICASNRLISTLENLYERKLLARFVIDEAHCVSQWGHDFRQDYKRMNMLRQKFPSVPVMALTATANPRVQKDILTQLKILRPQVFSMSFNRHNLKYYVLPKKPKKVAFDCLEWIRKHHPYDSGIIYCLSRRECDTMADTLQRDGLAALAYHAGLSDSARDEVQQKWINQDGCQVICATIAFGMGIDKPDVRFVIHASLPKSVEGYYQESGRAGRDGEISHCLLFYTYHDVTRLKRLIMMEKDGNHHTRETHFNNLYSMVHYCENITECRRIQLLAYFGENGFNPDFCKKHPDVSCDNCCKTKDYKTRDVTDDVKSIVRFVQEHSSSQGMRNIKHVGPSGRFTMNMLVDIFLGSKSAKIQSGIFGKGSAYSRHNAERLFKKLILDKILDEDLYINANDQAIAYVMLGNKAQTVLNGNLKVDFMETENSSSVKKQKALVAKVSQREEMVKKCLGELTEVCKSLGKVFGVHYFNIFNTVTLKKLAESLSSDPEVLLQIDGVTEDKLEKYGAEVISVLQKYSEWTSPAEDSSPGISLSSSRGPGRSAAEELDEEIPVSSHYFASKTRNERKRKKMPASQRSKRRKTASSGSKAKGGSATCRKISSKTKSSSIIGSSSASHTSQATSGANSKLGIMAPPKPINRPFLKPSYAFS

NC(N)=Nc1ccc2[nH]c3c(c2c1)C[C@@]1(O)[C@H]2Cc4ccc(O)c5c4[C@@]1(CCN2CC1CC1)[C@H]3O5
Potency: inactive
